# Data reported in PubChem BioAssay (NCATS).
# Inconclusive results are not listed. Where a call stands in place of a potency, no number is given. Activity calls are given as the source filed them. Unless noted, calls follow the shape of the full dose curve.
# Legend:
# [1] = target: DNA dC->dU-editing enzyme APOBEC-3G (Homo sapiens) (UniProt Q9HC16); assay: qHTS for inhibitors of Vif-A3G interactions: Validation (AID 588379; active = well fitted curve in the direction sought with a large enough effect; an effect the other way counts as inactive or inconclusive)
# Sequence of DNA dC->dU-editing enzyme APOBEC-3G (Homo sapiens) (Q9HC16 whole entry, looked up): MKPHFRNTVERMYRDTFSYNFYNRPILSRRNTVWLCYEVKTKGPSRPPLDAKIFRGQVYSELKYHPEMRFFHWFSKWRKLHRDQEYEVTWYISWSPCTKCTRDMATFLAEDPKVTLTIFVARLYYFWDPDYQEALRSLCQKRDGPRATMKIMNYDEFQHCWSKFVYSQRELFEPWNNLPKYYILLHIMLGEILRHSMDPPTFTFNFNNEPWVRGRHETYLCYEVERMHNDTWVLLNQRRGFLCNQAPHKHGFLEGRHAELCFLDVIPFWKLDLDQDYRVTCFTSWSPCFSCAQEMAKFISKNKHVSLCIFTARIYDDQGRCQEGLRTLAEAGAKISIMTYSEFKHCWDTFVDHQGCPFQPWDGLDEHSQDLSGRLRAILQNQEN
# In short: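 Yellow fluorescence (Ex 488, Em 500-530) of Vif-coexpressing HeLa A3G-eYFP cells, scanned by Acumen cytometer, reports blocked A3G degradation. Cells plated at 700/well overnight at 37 deg C before compound addition, then a further overnight compound incubation at 37 deg C.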
# [2] = tested on: Zika virus NS2B-NS3 protease; assay: Primary screen GU AMC qHTS for Zika virus inhibitors (AID 1347154; active = well fitted curve in the direction sought with a large enough effect; an effect the other way counts as inactive or inconclusive; also: nearly all actives have a fitted effect of over 70% in size)
# In short: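 Fluorogenic AMC-substrate cleavage by noncovalent NS2B-NS3 protease complex (25 nM, pH 8.0 Tris buffer with Tween 20) followed for 15 minutes at room temperature (~20% conversion). Percent inhibition from ex340/em450 signal change, fitted by 4-parameter Hill equation.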
# [3] = Primary qHTS for small molecule stabilizers of the endoplasmic reticulum resident proteome: Secreted ER Calcium Modulated Protein (SERCaMP) assay (AID 1508630; active = well fitted curve in the direction sought with a large enough effect; an effect the other way counts as inactive or inconclusive; also: potency is read from the fitted curve at half-maximal effect)
# In short: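 The SH-SY5Y reporter protocol was run at 3 concentrations up to 38.3 uM (primary) or 11 concentrations (follow-up): 16 h compound, 100 nM thapsigargin for 4 h, then extracellular luciferase luminescence.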
# [4] = Primary qHTS for inhibitors of SARS-S pseudo-typed particle cell entry (AID 1479145); also: nearly all actives have a fitted effect of over 45% in size
# [5] = Primary qHTS for Huh7 cytotoxicity: counterscreen for inhibitors of MERS-S pseudotyped particle cell entry (AID 1479147); settings: outcome: dose series up to 57.1 µM unless noted
# [6] = Primary qHTS for inhibitors of MERS-S pseudo-typed particle cell entry (AID 1479149); also: nearly all actives have a fitted effect of over 60% in size
# [7] = Primary qHTS for Vero E6 cytotoxicity: counterscreen for inhibitors of SARS-S pseudo-typed particle cell entry (AID 1479150); settings: outcome: dose series up to 57.1 µM unless noted
# [8] = Primary qHTS to identify inhibitors of SARS-CoV-2 cell entry (AID 1645846); settings: activity change, negative = inhibition: at 57.1 µM (top of the series) unless noted; also: nearly all actives have a fitted effect of over 45% in size; also: potency is read from the fitted curve at half-maximal effect
# In short: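 HEK293 cells stably expressing human ACE2, pre-treated 1 h with compound, then infected with MLV particles pseudotyped with Wuhan-Hu-1 spike (C-terminal 19-aa truncation). Luciferase luminescence after 48 h at 37 °C, normalised to spike PP and bald PP.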
# [9] = Confirmatory qHTS for VERO E6 Cytotoxicity Assay: Counterscreen for SARS-CoV-2 CPE Assay (AID 1508605); also: nearly all actives have a fitted effect of over 60% in size; also: potency is read from the fitted curve at half-maximal effect
# [10] = Confirmatory qHTS for activators (rescue) of SARS-CoV-2 Cytopathic Effect (CPE) (AID 1508606); also: potency is read from the fitted curve at half-maximal effect; nearly all actives have a fitted effect of over 70% in size
# [11] = qHTS Assay for Lipid Storage Modulators (AID 1519); settings: Drosophila S3 cells, BODIPY lipid droplet/cell ratio, laser cytometry, cells loaded with oleic acid; for activity change, negative = inhibition: at 57.5 µM (top of the series)
# In short: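 Cells seeded at 5,000 per well were treated with compounds over a concentration series and loaded with oleic acid (400 uM, as added). Lipid droplet fluorescence (488 nm excitation, 500-530 nm channel) was read by laser-scanning cytometry and normalized to 20 uM Triacsin C.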
# [12] = target: Ubiquitin carboxyl-terminal hydrolase 1 (Homo sapiens) (UniProt O94782); assay: Inhibitors of USP1/UAF1: Pilot qHTS (AID 504865; active = well fitted curve in the direction sought with a large enough effect; an effect the other way counts as inactive or inconclusive;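 also: rhodamine fluorescence freed from ubiquitin-rhodamine substrate followed over time; top concentration of the series differs between compounds; nearly all actives have a fitted effect of over 35% in size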)
# Sequence of Ubiquitin carboxyl-terminal hydrolase 1 (Homo sapiens) (O94782 whole entry, looked up): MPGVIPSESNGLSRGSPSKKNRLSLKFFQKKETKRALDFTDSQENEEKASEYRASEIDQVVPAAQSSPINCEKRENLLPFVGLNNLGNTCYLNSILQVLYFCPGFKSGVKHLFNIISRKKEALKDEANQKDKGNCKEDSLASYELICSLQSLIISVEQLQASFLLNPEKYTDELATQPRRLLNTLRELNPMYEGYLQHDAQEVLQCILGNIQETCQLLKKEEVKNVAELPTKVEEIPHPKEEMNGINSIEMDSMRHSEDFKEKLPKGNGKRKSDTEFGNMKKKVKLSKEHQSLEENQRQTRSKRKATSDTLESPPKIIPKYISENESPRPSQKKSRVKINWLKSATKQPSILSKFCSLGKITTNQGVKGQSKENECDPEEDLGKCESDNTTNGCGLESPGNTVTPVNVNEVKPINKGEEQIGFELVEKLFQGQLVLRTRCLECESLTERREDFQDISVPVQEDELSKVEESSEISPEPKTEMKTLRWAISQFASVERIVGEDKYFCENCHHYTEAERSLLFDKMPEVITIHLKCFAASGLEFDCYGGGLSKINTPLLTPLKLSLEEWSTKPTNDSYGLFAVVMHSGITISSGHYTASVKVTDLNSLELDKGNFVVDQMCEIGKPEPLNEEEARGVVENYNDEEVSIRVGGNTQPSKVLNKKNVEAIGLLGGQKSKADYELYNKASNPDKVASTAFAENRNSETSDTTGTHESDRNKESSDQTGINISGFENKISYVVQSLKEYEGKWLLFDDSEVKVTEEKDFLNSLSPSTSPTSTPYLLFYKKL
# In short: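 USP1/UAF1 complex at 1 nM preincubated 15 min at room temperature with compound, then Ub-Rho substrate added at 150 nM final. Fluorescence (480/540 nm) read kinetically in 50 mM HEPES pH 7.8, 0.5 mM EDTA, 1 mM TCEP, 0.1 mg/ml BSA, 0.01% Tween-20.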
# [13] = AP1 Signaling Pathway (AID 357; active = well fitted curve in either direction with a large enough effect, not every such curve was filed as active;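 also: ME-180 reporter cells stimulated with EGF at its EC50 level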)
# In short: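 In this screen, ME-180 cells in Opti-MEM with 0.5% dialyzed FBS received EC50 EGF and compound titrations for 5 h. AP-1 reporter beta-lactamase was detected via CCF4 ratio, giving AC50 for positive and negative modulators.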
# [14] = NFAT Signaling Pathway (AID 444; active = well fitted curve in either direction with a large enough effect, not every such curve was filed as active;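 also: carbachol stimulus at about its EC50 of 1 µM final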); settings: Jurkat NFAT-bla M1, carbachol, beta-lactamase ratio, 5 h
# In short: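 Read-out: CCF4 FRET ratio (460 nm/530 nm) after 1 h RT dye loading, used for %activity and AC50 from titration series. Cells: Jurkat NFAT-β-lactamase/M1 line, treated with compound plus 1 uM carbachol for 5 h, 37 °C.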
# [15] = Stat Signaling Pathway (AID 446; active = well fitted curve in either direction with a large enough effect, not every such curve was filed as active;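 also: ME-180 cervical cancer cells given 40 pM IL-6 alongside compound; SIE-controlled beta-lactamase reporter measured as 460/530 nm FRET emission ratio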)
# In short: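 Compound effects on IL-6-induced STAT reporter activity were measured in ME-180 cells. After overnight culture, cells were co-treated with 40 pM IL-6 for 5 hrs before beta-lactamase substrate loading at room temperature.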
# [16] = target: Glucocorticoid receptor (Homo sapiens) (UniProt P04150); assay: GR-GFP Redistribution (AID 450;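 active = compounds whose dose series gives a full or clear partial fitted curve of increased nuclear translocation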; also: potency is read from the fitted curve at half-maximal effect); settings: U2OS GR-GFP nuclear translocation, laser cytometry, 2 h
# Sequence of Glucocorticoid receptor (Homo sapiens) (P04150 whole entry, looked up): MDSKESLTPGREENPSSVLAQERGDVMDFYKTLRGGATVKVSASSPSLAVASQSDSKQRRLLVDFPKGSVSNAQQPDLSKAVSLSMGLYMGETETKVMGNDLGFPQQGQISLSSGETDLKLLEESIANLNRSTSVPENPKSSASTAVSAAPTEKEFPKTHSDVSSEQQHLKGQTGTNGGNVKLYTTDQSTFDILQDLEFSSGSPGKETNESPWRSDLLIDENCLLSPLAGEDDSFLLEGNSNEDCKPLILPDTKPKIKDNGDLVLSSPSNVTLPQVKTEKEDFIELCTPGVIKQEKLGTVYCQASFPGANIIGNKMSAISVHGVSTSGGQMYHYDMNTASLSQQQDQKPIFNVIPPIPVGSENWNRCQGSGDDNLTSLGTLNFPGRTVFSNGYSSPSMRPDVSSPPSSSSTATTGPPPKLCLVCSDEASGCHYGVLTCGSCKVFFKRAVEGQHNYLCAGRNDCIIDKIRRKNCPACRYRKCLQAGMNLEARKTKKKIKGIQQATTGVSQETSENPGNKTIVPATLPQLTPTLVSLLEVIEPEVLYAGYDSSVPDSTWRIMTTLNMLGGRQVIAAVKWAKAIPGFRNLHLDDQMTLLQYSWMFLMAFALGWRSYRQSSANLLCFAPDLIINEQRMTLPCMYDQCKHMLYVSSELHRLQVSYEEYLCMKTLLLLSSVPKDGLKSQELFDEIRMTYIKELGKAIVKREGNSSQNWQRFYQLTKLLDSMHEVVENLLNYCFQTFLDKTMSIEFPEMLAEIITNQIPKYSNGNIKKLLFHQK
# [17] = target: Cytochrome P450 2C9 (Homo sapiens) (UniProt P11712); assay: Cytochrome P450 family 2 subfamily C member 9 (CYP2C9) small molecule antagonists: luciferase biochemical (cell-free) qHTS assay (AID 1645842; active = well fitted curve in the direction sought with a large enough effect in the repeat runs; an effect the other way counts as inactive or inconclusive; also: nearly all actives have a fitted effect of over 55% in size; also: potency is read from the fitted curve at half-maximal effect)
# Sequence of Cytochrome P450 2C9 (Homo sapiens) (P11712 whole entry, looked up): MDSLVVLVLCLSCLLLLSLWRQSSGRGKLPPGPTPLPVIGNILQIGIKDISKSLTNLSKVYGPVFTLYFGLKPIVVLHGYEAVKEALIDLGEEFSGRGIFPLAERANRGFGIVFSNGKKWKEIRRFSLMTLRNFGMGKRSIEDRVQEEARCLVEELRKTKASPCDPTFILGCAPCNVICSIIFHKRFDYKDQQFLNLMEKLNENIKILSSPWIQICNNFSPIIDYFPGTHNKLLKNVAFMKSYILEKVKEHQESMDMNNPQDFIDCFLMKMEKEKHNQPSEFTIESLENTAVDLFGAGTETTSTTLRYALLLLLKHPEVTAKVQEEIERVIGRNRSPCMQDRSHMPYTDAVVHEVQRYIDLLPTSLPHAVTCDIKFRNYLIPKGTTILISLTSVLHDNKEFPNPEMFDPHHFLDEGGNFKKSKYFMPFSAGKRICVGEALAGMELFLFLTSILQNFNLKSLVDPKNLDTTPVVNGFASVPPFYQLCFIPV
# In short: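 P450-Glo CYP2C9 system: proluciferin substrate with enzyme in mix containing 0.4% BSA, 10 min at room temperature, then NADPH regeneration solution added and incubated 1 h at 37C. Detection reagent stopped reaction; luminescence read after 20 min as RLU.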
# HEK293T = assay: qHTS assay to identify novel small-molecules to repurpose for Merkel cell carcinoma treatment (AID 1296009; active = well fitted curve in the direction sought with a large enough effect; an effect the other way counts as inactive or inconclusive; also: nearly all actives have a fitted effect of over 60% in size); settings: MCC and control cell lines, CellTiter-Glo viability, 72 h; at 44.8 µM (top of the series) unless noted
# In short: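 Cell viability measured by CellTiter-Glo following 72 hr compound treatment at 37 degree celsius, with NPC and MIPE libraries tested in 8- and 11-point concentration series.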
# [18] = qHTS assay to identify inhibitors of the type 1 interferon - major histocompatibility complex class I in skeletal muscle: Counter screen cell viability and HiBit confirmation (AID 1347412; active = well fitted curve in the direction sought with a large enough effect; an effect the other way counts as inactive or inconclusive; also: nearly all actives have a fitted effect of over 60% in size; also: potency is read from the fitted curve at half-maximal effect); settings: iHSKM muscle cells + IFN-b, HiBiT or CellTiter-Glo, 24 h; Potency: HiBiT; Viability, at 45.9 µM (top of the series)
# In short: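 CRISPR HLA-B*08:01-HiBit immortalized human myoblasts (C25cl48) stimulated with 4 ng/ml IFN-beta and compounds (12-point 1:3, top 46 uM final) for 24 h at 37 C. Duplicate plates read by HiBit lytic luminescence or CellTiter Glo ATP.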
# [19] = qHTS to identify inhibitors of the type 1 interferon - major histocompatibility complex class I in skeletal muscle: primary screen against the NCATS Mechanism Interrogation Plate v5.0 (MIPE) Libary (AID 1347411; active = well fitted curve in the direction sought with a large enough effect; an effect the other way counts as inactive or inconclusive; also: nearly all actives have a fitted effect of over 65% in size; also: potency is read from the fitted curve at half-maximal effect)
# In short: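 IFN-beta-driven (4 ng/ml) HLA-B-HiBit expression in CRISPR-tagged C25cl48 myoblasts; compounds 11-pt, 1:3, max 46 uM, 24 hr exposure; lytic NanoLuc complementation luminescence.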
# [20] = measured here: cell count channel max response
# [21] = measured here: lipid channel max response
smiles,measurement,setting,value
CN1CCc2cc3c(cc2C1C1OC(=O)c2c1ccc1c2OCO1)OCO3 (centres undefined),Potency,[1],inactive
same,Potency,[2],inactive
same,Potency,[3],inactive
CC(=O)O[C@H]1CC[C@H]2[C@@H]3CC[C@H]4CC(=O)C=C(C)[C@]4(C)[C@H]3CC[C@]12C,Potency,[4],inactive
same,outcome,[5],inactive
same,Potency,[6],inactive
same,outcome,[7],inactive
COc1ccc(CN(C(=O)[C@@H](N)Cc2c(C)cc(C(N)=O)cc2C)[C@@H](C)c2ncc(-c3ccccc3)[nH]2)cc1C(=O)O,Potency,[4],inactive
same,outcome,[5],inactive
same,Potency,[6],inactive
same,outcome,[7],inactive
same,"activity change, negative = inhibition",[8],-25.7%
Oc1ccc2c3c1O[C@H]1c4[nH]c5c(N=C=S)cccc5c4C[C@@]4(O)[C@@H](C2)N(CC2CC2)CC[C@]314,Potency,[9],inactive
same,Potency,[10],10 µM (active)
CC(=O)N1N=C(c2ccc(N)cc2)c2cc3c(cc2C[C@H]1C)OCO3,"activity change, negative = inhibition",[8],-4.19%
CC1CCCC(=O)CCC/C=C/c2cc(O)cc(O)c2C(=O)O1 (centres undefined),"activity change, negative = inhibition",[11],-7.32% (inactive)
same,max response,[11]; [20],9.42%
same,max response,[11]; [21],4.67%
same,Potency,[12],inactive
C=CCN1CCC2(C)c3cc(O)ccc3C[C@H]1[C@H]2C,outcome,[13],inactive
same,"activity change, negative = inhibition",[14]; at 38 µM (top of the series),-29.1% (inactive)
same,outcome,[15],inactive
same,Potency,[16],> 46 µM (inactive)
same,"activity change, negative = inhibition",[11],-8.46% (inactive)
same,max response,[11]; [20],25.8%
same,max response,[11]; [21],17%
same,Potency,[12],inactive
same,Potency,[1],inactive
same,Potency,[2],inactive
same,Potency,[3],inactive
CN(C)c1cc2c(cc1Sc1nc3c(N)nccc3n1CCNCC(C)(C)C)OCO2,Potency,[10],2.24 µM (active)
CC(=O)OC[C@]12C[C@H](OC(=O)CC(C)C)C(C)=C[C@H]1O[C@@H]1[C@H](O)[C@@H](O)[C@@]2(C)[C@]12CO2,Potency,[9],0.113 µM (active)
CC1=CC(=O)[C@@H](O)[C@]2(C)C3[C@@H](O)[C@@H]4OC(=O)[C@@H]([C@H]4C)[C@]3(C)C(=O)C[C@@H]12 (some centres undefined),Potency,[9],2.24 µM (active)
N#Cc1ccc([C@H]2CCCC[C@H]2O)cc1C(F)(F)F,Potency,[17],26.8 µM (active)
Nc1ncnc2c1ncn2[C@@H]1O[C@@H]2COP(O)(=S)O[C@H]2[C@H]1O (some centres undefined),outcome,HEK293T,inactive [at 9.27 µM]
C=C1[C@@H](C)[C@H]2[C@H](Cc3ccccc3)NC(=O)[C@]23[C@H](OC(C)=O)/C=C/[C@](C)(O)C(=O)[C@@H](C)C/C=C/[C@H]3[C@@H]1O,Potency,[2],inactive
CN(C)[C@@H]1C(=O)C(C(N)=O)=C(O)[C@@]2(O)C(=O)C3=C(O)c4c(O)ccc(Cl)c4[C@@](C)(O)C3C[C@@H]12 (some centres undefined),outcome,[13],inactive
same,"activity change, negative = inhibition",[14]; at 17.2 µM (top of the series),0.867% (inactive)
same,outcome,[15],inactive
same,Potency,[16],> 20.6 µM (inactive)
CCC1C2CC3C4N(C)c5ccccc5C45CC(C2C5O)N3C1O (centres undefined),outcome,HEK293T,inactive
Cc1sc2c(c1C)C(c1ccc(Cl)cc1)=NC(CC(=O)Nc1ccc(O)cc1)c1nnc(C)n1-2 (centres undefined),"activity change, negative = inhibition",[8],-87.5%
CN1CCN(c2nc3ccccc3nc2Cl)CC1,outcome,HEK293T,inactive
Cc1sc2c(c1C)C(c1ccc(Cl)cc1)=N[C@@H](CC(N)=O)c1nnc(C)n1-2,"activity change, negative = inhibition",[8],-6.24%
same,Potency,[18],inactive
CN[C@@H]1C[C@H]2O[C@@](C)([C@@H]1OC)n1c3ccccc3c3c4c(c5c6ccccc6n2c5c31)C(=O)NC4,Potency,[19],0.829 µM (active)
same,Potency,[18],0.198 µM (active)
O=C(CC1NCCC[C@H]1O)Cn1cnc2cc(Br)c(Cl)cc2c1=O (some centres undefined),Potency,[17],inactive
CCCCN1[C@@H]2CC[C@H]1CC(OC(c1ccc(F)cc1)c1ccc(F)cc1)C2 (some centres undefined),Potency,[10],5.01 µM (active)
C[C@@H]1CN(Cc2ccc(F)cc2)CCN1C(=O)COc1ccc(Cl)cc1NC(N)=O,Potency,[19],inactive
same,Potency,[8],2.51 µM (active)
C[C@H]1CCC/C=C/C2C[C@H](O)C[C@H]2[C@H](O)/C=C/C(=O)O1 (some centres undefined),Potency,[2],inactive
same,Potency,[19],0.147 µM (active)
same,Potency,[3],0.316 µM (active)
same,Potency,[8],1 µM (active)
same,Potency,[18],0.14 µM (active)
C[C@@]1(CO)[C@H](O)CC[C@@]2(C)[C@H]1CC[C@H]1C[C@@H]3C[C@@]12CC[C@]3(O)CO,outcome,[13],inactive
same,"activity change, negative = inhibition",[14]; at 17.2 µM (top of the series),10.1% (inactive)
same,outcome,[15],inactive
same,Potency,[16],> 20.6 µM (inactive)
same,Potency,[3],inactive
C=C1C[C@]2(O)[C@@]3(C)CCC(=O)C(C)(C)C3=C(O)C(=O)[C@@]2(C)[C@@H]2C(=O)O[C@@](C)(C(=O)OC)C(=O)[C@@]12C,outcome,HEK293T,inactive [at 17.4 µM]
Cc1ccc2c(c1)[C@H]1CN(C)CC[C@H]1N2C(=O)CSc1nnnn1-c1ccc(Cl)cc1,Potency,[17],inactive
CN1CCC2=C(C1)c1ccccc1Cc1ccccc12,outcome,[5],inactive
same,Potency,[6],inactive
same,outcome,[7],inactive
O=C(N1CCCCC1Cc1ccccc1)n1cc(-c2ccc(-c3ccccc3)cc2)nn1 (centres undefined),Potency,[17],2.68 µM (active)
CN=C(NS(=O)(=O)c1ccc(Cl)cc1)N1C[C@H](c2ccccc2)C(c2ccc(Cl)cc2)=N1,Potency,[17],inactive
CN1CCCCC1Cn1cc(C(=O)c2cc([N+](=O)[O-])ccc2I)c2ccccc21 (centres undefined),Potency,[9],inactive
same,Potency,[10],10 µM (active)
COc1ccc2c(c1)c(CCN(C)C)cn2S(=O)(=O)c1ccccc1,Potency,[9],inactive
CN1C(=O)[C@@H](Cc2c[nH]c3ccccc23)N=C(c2ccccc2F)c2ccccc21,Potency,[17],6.74 µM (active)
CN(Cc1cccc(-c2ccncc2)c1)C(=O)Oc1ccc(-c2ccc(C(N)=O)cc2)cc1,Potency,[17],inactive
C=C(C)[C@@H]1[C@H]2OC(=O)[C@H]1[C@]1(O)C[C@H]3O[C@]34C(=O)O[C@H]2[C@]14C,outcome,HEK293T,inactive
